# High-throughput results (PubChem)
# The list is not random: actives were taken first. Their share in the collection is about 1.9%.
# PME-1 primary: blocks human protein phosphatase methylesterase 1 | Q9Y570 | recombinant PME-1, FP-Rh probe fluorescence polarization | inhibition, % at 5.9 µM | 0.53% of 320,000 active | AID 2130;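 active means inhibition above the campaign mean of all compounds plus 3 SD, cut at about 26% in these data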;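 further: competitive labeling of PME-1 active site by serine hydrolase directed probe; inhibitors block probe labeling so polarization falls and inhibition rises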
# PREPL inhibitor: human PREPL enzyme inhibition. 0.68% of 320,000 active. recombinant PREPL, fluorescence polarization activity-based probe. inhibition, % at 5.96 µM; in the data active means inhibition above about 43%
# LYPLA2 counter: blocks human lysophospholipase 2, a PME1 counter-screen. recombinant LYPLA2, FP-Rh probe fluorescence polarization. inhibition, % at 5.9 µM. 0.38% of 320,000 active;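 active means inhibition above the screen-wide mean plus 3 SD, limit set per campaign, cut at about 26% in these data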
# Target sequence (O95372 whole entry, looked up): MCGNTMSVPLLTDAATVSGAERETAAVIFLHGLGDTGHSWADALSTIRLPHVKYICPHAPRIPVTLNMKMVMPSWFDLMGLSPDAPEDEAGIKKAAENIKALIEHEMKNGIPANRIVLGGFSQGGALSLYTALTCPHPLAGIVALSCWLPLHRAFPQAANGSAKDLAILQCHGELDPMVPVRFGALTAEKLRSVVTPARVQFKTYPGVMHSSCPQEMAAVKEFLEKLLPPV
# LYPLA1 counter: counter-screen for PME1 inhibitors: inhibitors of human LYPLA1; AID 2174; inhibition, % at 5.9 µM; recombinant LYPLA1, FP-Rh probe fluorescence polarization; O75608; 0.16% of 320,000 active;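 active means inhibition above the mean of all tested compounds plus 3 SD, set per campaign, cut at about 14% in these data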;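 further: inhibitors block serine hydrolase probe labeling of LYPLA1 so polarization falls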
# Target sequence (O75608 whole entry, looked up): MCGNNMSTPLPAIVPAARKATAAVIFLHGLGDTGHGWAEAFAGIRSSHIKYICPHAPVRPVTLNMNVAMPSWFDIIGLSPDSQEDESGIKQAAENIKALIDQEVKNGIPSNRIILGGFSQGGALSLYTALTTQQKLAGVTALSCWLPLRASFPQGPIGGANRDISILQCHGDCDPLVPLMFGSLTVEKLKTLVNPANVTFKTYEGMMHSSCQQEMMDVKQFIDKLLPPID
# Fam108B counter: counter-screen for RBBP9 inhibitors: inhibitors of mouse Fam108B; 0.33% of 300,000 active; recombinant Fam108B, FP-Rh probe fluorescence polarization; AID 1947; inhibition, % at 9.51 µM;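 active means inhibition above the screen mean inhibition plus 3 SD, computed separately per campaign, cut at about 18% in these data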;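 further: inhibitors lower polarization as less probe binds the enzyme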
# GSTO1 counter: GSTO1 inhibition, counter-screen for RBBP9 inhibitors. P78417. recombinant GSTO1, activity-based probe fluorescence polarization. inhibition, % at 5.96 µM. 1.1% of 300,000 active. AID 1974;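 active means inhibition above the campaign mean inhibition plus 3 SD, cut at about 35% in these data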
# LYPLA1 conf: counter-screen for PME1 inhibitors: confirmation of human LYPLA1 inhibitors | 69% of 480 active | AID 2233 | inhibition, % at 5.9 µM | shares compounds with LYPLA1 counter | recombinant LYPLA1, FP-Rh probe fluorescence polarization;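 active means mean inhibition across replicates above the hit cutoff set in the primary screen, cut at about 15% in these data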;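 further: loss of FP-Rh probe labeling of LYPLA1 seen as lower polarization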
# Numbers stand for hits; 0 = inactive; - = not tested or not shown.
SMILES,PME-1 primary,PREPL inhibitor,LYPLA2 counter,LYPLA1 counter,Fam108B counter,GSTO1 counter,LYPLA1 conf
COCCn1c(C)c(C)c(S(=O)(=O)c2ccccc2)c1N,0,0,0,16,0,0,0
CCOc1cccc(CNn2cnnc2)c1OCc1ccccc1Cl,0,0,0,0,0,0,-
Nc1cc(=O)[nH]c(SCC(=O)Nc2ccc(Cl)c(Cl)c2)n1,0,0,0,15,0,0,21
O=C(/C=C/c1ccccc1)c1ccc2c(c1)OCCCCO2,0,0,0,0,0,0,-
COc1cc(NC(=O)Cn2ncc3c2-c2ccccc2OC3)cc(OC)c1OC,0,0,0,20,0,0,0
COc1ccc(S(=O)(=O)Nc2ccc(Cc3ccncc3)cc2)cc1C,0,0,0,36,0,0,47
O=C(CN1CCN(C(=O)c2cccc(S(=O)(=O)N3CCCC3)c2)CC1)Nc1ccccc1Cl,0,0,0,0,-,-,-
COc1cc2[nH]c(=O)n(CCCCCC(=O)N3CC=C(c4ccccc4)CC3)c(=O)c2cc1OC,0,0,0,17,0,0,18
Cc1ccc([N+](=O)[O-])c(OCCCN2CCC(Cc3ccccc3)CC2)c1,0,0,27,36,0,0,52
Cc1ccccc1OCCC(=O)OCC(=O)NC(=O)c1ccccc1,0,0,0,0,0,0,-
COC(=O)C(=C/C=C/N1CCOCC1)C(=O)OC,0,0,0,15,0,0,0
O=C(CN1CCN(C(=O)c2ccccc2)CC1)Nc1cc(S(=O)(=O)N2CCCC2)ccc1Cl,0,0,0,78,-,-,81
CN(CCCC1CCCC1)C(=O)c1cc(COc2ccc(F)c(F)c2)on1,0,0,0,16,0,0,28
COCCCNC(=O)C1CCC(=O)N(c2ccc3c(c2)OCO3)C1c1ccc(OC)cc1 (stereo not given),0,0,0,0,0,0,-
Cc1[nH]n(-c2ccccc2)c(=O)c1C(=O)c1cccc(F)c1,0,0,0,0,0,0,-
C/C(=N/NC(=O)c1cc2ccccc2cc1O)C1C(=O)c2ccccc2C1=O,79,0,0,63,75,0,57
CCOc1ccc(Br)cc1S(=O)(=O)NC1=NCCCCC1,-,0,-,-,-,-,-
Cc1onc(-c2c(F)cccc2Cl)c1C(=O)N=C(N)N1CC(C)OC(C)C1 (stereo not given),0,0,0,0,0,0,-
CC1CC(=O)Nc2ccccc2S1(=O)=O (stereo not given),0,0,0,18,0,0,0
COc1ccc2c(c1)CCc1c(C(=O)N3CCCc4ccccc43)noc1-2,0,0,0,34,0,0,35
COc1[nH]c(/N=C/c2ccccc2)c(C#N)c1C#N,0,0,0,17,0,35,17
O=C(NN1C(=O)/C(=C/c2cccc(O)c2)SC1=S)c1ccccc1O,0,0,0,0,0,0,-
Cc1cc(C)c2oc(C(=O)N3CCN(Cc4ccccc4)CC3)cc(=O)c2c1,0,0,0,21,0,0,26
CCCCNCc1ccc(OCc2ccc(Cl)nc2)c(OC)c1,0,0,0,15,0,0,0
COc1cc(CNCCCN2CCOCC2)c(Br)cc1OCC(=O)Nc1ccccc1C,0,0,0,17,0,0,0
SMILES,PME-1 primary,PREPL inhibitor,LYPLA2 counter,LYPLA1 counter,Fam108B counter,GSTO1 counter,LYPLA1 conf
Cc1nc2ccc(C(=O)Nc3cccc([N+](=O)[O-])c3)cc2s1,0,0,0,15,0,0,22
C=CCn1c(O)c(N=NC(=S)Nc2ccc(OC)cc2)c2ccccc21,0,0,0,30,0,0,33
COc1ccccc1N1C(=NC(=O)CCC2CCCC2)SC2CS(=O)(=O)CC21 (stereo not given),0,0,0,0,0,0,-
CCO[C@H]1c2c(ccc3ccc(=O)oc23)OC(C)(C)[C@@H]1O,0,0,0,0,-,-,-
Cc1cc2oc(C(=O)Nc3ccc(S(=O)(=O)Nc4onc(C)c4C)cc3)cc(=O)c2cc1Cl,0,0,0,20,0,0,22
COc1ccc(Nc2cc(Cl)nc(N)n2)cc1OC,0,0,0,0,0,0,-
Cc1noc(C)c1C(=O)NCC(=O)Nc1ccccc1Br,-,0,-,-,-,-,-
O=C(CN1CCN(C(=O)c2ccco2)CC1)Nc1cc(Cl)ccc1Cl,0,0,0,82,0,0,85
CCOC(=O)CSc1nnc(-c2cc(OC)c(OC)c(OC)c2)o1,0,0,0,0,0,0,-
COc1cccc(/C=N/NC(=O)c2cnn(-c3ccccc3)c2N)c1,0,0,0,0,0,0,-
COc1cc(NC(=O)Nc2ccc(Cl)c(Cl)c2)c(C(=O)O)cc1OC,0,0,0,20,0,0,18
COCCn1c(=O)[nH]c2cc(C(=O)N3CCN(c4cccc(Cl)c4)CC3)ccc2c1=O,0,0,0,52,0,0,0
O=C(NC1CCCC1)c1sc(=S)n2c1[nH]c(=O)c1ccccc12,0,0,0,0,0,0,-
CN(C(=O)c1ccc(NC(=O)Cc2cccc([N+](=O)[O-])c2)cc1)C1CC1,0,0,0,42,-,-,35
C=CCNC(=O)/C(C#N)=C/c1c(N2CCN(c3ccccc3)CC2)nc2c(C)cccn2c1=O,0,0,0,0,0,0,-
Cc1noc(NS(=O)(=O)c2ccc(N/C=C\C(=O)c3ccc(Br)cc3)cc2)c1C,0,0,0,16,0,0,34
c1ccc2[nH]c(CN3CCN(c4ncnc5c4oc4ccccc45)CC3)nc2c1,0,0,0,17,0,0,18
CC(OC(=O)c1nc(Cl)ccc1Cl)C(=O)NC1CCCCC1C (stereo not given),0,0,0,16,-,-,0
CN(C(=O)Nc1ccc(Cl)cc1Cl)[C@H]1c2cc(Br)ccc2OC[C@H]1CO,0,0,0,0,0,0,-
CCN(CC)S(=O)(=O)c1ccc(NS(=O)(=O)c2ccc(O)c([N+](=O)[O-])c2)cc1,0,0,0,0,0,0,-
O=C(C[C@@H]1C/C=C\CC[C@@H](Cc2ccc(F)cc2)C(=O)OC[C@@H]2CCCN2C1=O)N[C@H](CO)Cc1ccccc1,-,0,-,-,-,-,-
COc1ccccc1C(=O)NCC(=O)NCCC(c1ccccc1)c1ccccc1,0,0,0,0,-,-,-
COc1ccc2[nH]c(C(=O)N3CCC(CO)(Cc4cccc(C(F)(F)F)c4)CC3)c(C)c2c1,0,0,0,19,0,0,26
CCN(CC)C(=O)CC(c1cc(OC)c(OC)c(OC)c1)c1c(O)cc(OC)cc1OC (stereo not given),0,0,0,0,0,0,-
COc1ccc(NC(=O)CSc2nncc3ccccc23)cc1,0,0,0,0,0,0,-
Cc1ccsc1C1Nc2ccc3ncccc3c2C2=C1C(=O)CC(C)(C)C2 (stereo not given),0,0,0,16,0,0,0
